In PubChem BioAssay (NCI):
Compounds without any hit were thinned out: in the full panel of roughly 79,000, 15% have a hit. Active and inactive are the calls of the source. No stated cut-off is given here; in the data, active means growth inhibition above about 70%; inactive means the rest.

Key:
[1] = NCI Yeast Anticancer Drug Screen. Data for the wt1 strain (AID 149);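 further: 0% = growth of vehicle-treated wt1 cultures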; conditions: S. cerevisiae wt1 strain (SPY 50644) growth inhibition, active compounds read high
Method in brief: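 The wt1 strain was treated with compounds, and growth was compared with vehicle-treated cultures to give inhibition.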

[2] = NCI Yeast Anticancer Drug Screen. Data for the rad50EPP+ strain (AID 151);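 further: 0% = growth of vehicle-treated control cultures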; conditions: S. cerevisiae rad50 mutant strain, active compounds read high
Method in brief: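 In this screen, rad50EPP+ yeast were exposed to compounds. Growth inhibition was scored against vehicle-treated controls.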

[3] = NCI Yeast Anticancer Drug Screen. Data for the mgt1 strain (AID 153); conditions: S. cerevisiae mgt1 mutant growth inhibition, active compounds read high
Method in brief: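 mgt1 strain exposed; growth vs vehicle control recorded as inhibition.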

[4] = NCI Yeast Anticancer Drug Screen. Data for the rad50 strain (AID 155);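 further: 0% = growth of vehicle-only cultures of the same strain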; conditions: S. cerevisiae rad50 strain growth inhibition, active compounds read high
Method in brief: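 Cells are treated with compound, grown, and their growth is then scored against vehicle-only cultures of the same repair-deficient yeast strain.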

[5] = NCI Yeast Anticancer Drug Screen. Data for the mec2-1 strain (AID 157); conditions: S. cerevisiae mec2-1 strain, active compounds read high
Method in brief: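 Vehicle-treated cultures served as reference for growth inhibition of compound-exposed mec2-1 yeast.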

[6] = NCI Yeast Anticancer Drug Screen. Data for the rad14 strain (AID 159);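 further: 0% = growth of vehicle-treated control cultures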; conditions: S. cerevisiae rad14 strain growth inhibition, active compounds read high
Method in brief: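 Readout: yeast growth inhibition, referenced to vehicle-only cultures. Strain bears a defined alteration in DNA damage repair.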

[7] = NCI Yeast Anticancer Drug Screen. Data for the sgs1 mgt1 strain (AID 161);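 further: 0% = growth of cultures given vehicle only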; conditions: S. cerevisiae sgs1 mgt1 strain, active compounds read high
Method in brief: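 Test agents were incubated with a DNA-repair-mutant yeast strain. Growth was then read and compared against vehicle-treated controls.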

[8] = NCI Yeast Anticancer Drug Screen. Data for the cln2 rad14 strain (AID 165);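 further: 0% = growth equal to vehicle treated cultures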; conditions: S. cerevisiae cln2 rad14 strain, active compounds read high
Method in brief: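 Each compound was tested on cln2 rad14 yeast. Inhibition of growth was calculated against vehicle-exposed controls.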

[9] = NCI Yeast Anticancer Drug Screen. Data for the bub3 strain (AID 167); conditions: S. cerevisiae bub3 mutant strain, active compounds read high
Method in brief: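 Part of a panel of yeast mutants defective in DNA damage repair or cell cycle regulation. Each strain is grown with compound, and inhibition is calculated relative to solvent-treated cultures.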

[10] = NCI Yeast Anticancer Drug Screen. Data for the wt2 strain (AID 169);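 further: 0% = growth of vehicle-treated yeast cultures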; conditions: S. cerevisiae wt2 strain growth inhibition, active compounds read high
Method in brief: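 Inhibition of yeast growth was determined after compound treatment, normalised to controls receiving only vehicle.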

[11] = NCI Yeast Anticancer Drug Screen. Data for the mlh1 strain (AID 171);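 further: 0% = growth of vehicle-treated control cultures of the same strain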; conditions: S. cerevisiae mlh1 strain growth inhibition, active compounds read high
Method in brief: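 Vehicle-normalised growth inhibition of a repair- or checkpoint-altered yeast strain following compound treatment.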

[12] = NCI Yeast Anticancer Drug Screen. Data for the sgs1 strain (AID 173);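 further: 0% = growth of vehicle-only control cultures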; conditions: S. cerevisiae sgs1 mutant, active compounds read high
Method in brief: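 Screen format: yeast with repair or checkpoint alterations, compound exposure, growth read relative to vehicle.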

[13] = NCI Yeast Anticancer Drug Screen. Data for the mlh1 rad18 strain (AID 175); conditions: S. cerevisiae mlh1 rad18 strain growth inhibition, active compounds read high
Method in brief: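 Vehicle-treated cultures served as the reference for growth inhibition in a yeast strain carrying DNA damage repair alterations exposed to each compound.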

[14] = NCI Yeast Anticancer Drug Screen. Data for the rad18 strain (AID 177); conditions: S. cerevisiae rad18 mutant growth inhibition, active compounds read high
Method in brief: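 Test articles were incubated with altered yeast defective in DNA damage repair. Results are given as inhibition of growth versus vehicle.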

[15] = NCI Yeast Anticancer Drug Screen. Data for the CLN2oe strain (AID 163);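 further: 0% = growth of vehicle-only control cultures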; conditions: S. cerevisiae CLN2oe strain, active compounds read high
Method in brief: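 Inhibition relative to vehicle-treated yeast is reported. Cells: strain with genetic alteration in cell-cycle control, grown with compound.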

[16] = at 5.0 µM (retest, dose inferred, filed as 0.5)
[17] = at 50.0 µM (retest, dose inferred, filed as 5.0)

Measured: growth inhibition

CC[C@@]1(OC(=O)CN(C)C)C(=O)OCc2c1cc1n(c2=O)Cc2cc3ccccc3nc2-1
active: [1]; at 33.0 µM 85% | [1]; at 100.0 µM 93% | [2]; at 3.7 µM 79% | [2]; at 11.0 µM 92% | [2]; at 33.0 µM 95% | [2]; at 100.0 µM 97% | [3]; at 33.0 µM 90% | [3]; at 100.0 µM 97% | [4]; at 1.2 µM 81% | [4]; at 3.7 µM 95% | [4]; [16] 95% | [4]; at 11.0 µM 96% | [4]; at 33.0 µM 96% | [4]; [17] 97% | [4]; at 50.0 µM 96.8% | [4]; at 100.0 µM 97% | [5]; at 11.0 µM 89% | [5]; at 33.0 µM 94% | [5]; [17] 96% | [5]; at 50.0 µM 99% | [5]; at 100.0 µM 97% | [6]; at 33.0 µM 87% | [6]; at 100.0 µM 95% | [7]; [17] 95% | [7]; at 50.0 µM 93.6% | [8]; [17] 89% | [8]; at 50.0 µM 79.8% | [9]; at 33.0 µM 90% | [9]; [17] 93% | [9]; at 50.0 µM 93.7% | [9]; at 100.0 µM 96% | [10]; at 33.0 µM 84% | [10]; at 100.0 µM 93% | [11]; at 33.0 µM 90% | [11]; at 100.0 µM 96% | [12]; at 11.0 µM 82% | [12]; at 33.0 µM 94% | [12]; at 100.0 µM 96% | [13]; [17] 94% | [13]; at 50.0 µM 97.2% | [14]; at 33.0 µM 92% | [14]; at 100.0 µM 96%
inactive: [1]; at 1.2 µM -1% | [1]; at 3.7 µM 1% | [1]; at 11.0 µM 23% | [2]; at 1.2 µM 42% | [3]; at 1.2 µM -1% | [3]; at 3.7 µM 1% | [3]; at 11.0 µM 32% | [5]; at 1.2 µM 2% | [5]; at 3.7 µM 23% | [5]; [16] 53% | [6]; at 1.2 µM 2% | [6]; at 3.7 µM 8% | [6]; at 11.0 µM 44% | [7]; [16] 38% | [8]; [16] 15% | [9]; at 1.2 µM -7% | [9]; at 3.7 µM -9% | [9]; [16] -3% | [9]; at 11.0 µM 41% | [10]; at 1.2 µM -1% | [10]; at 3.7 µM 10% | [10]; at 11.0 µM 28% | [11]; at 1.2 µM 0% | [11]; at 3.7 µM 2% | [11]; at 11.0 µM 42% | [12]; at 1.2 µM 6% | [12]; at 3.7 µM 28% | [13]; [16] 36% | [14]; at 1.2 µM 1% | [14]; at 3.7 µM 12% | [14]; at 11.0 µM 60%

c1ccc2cc(OCC3CO3)c(OCC3CO3)cc2c1 (stereo unspecified)
inactive: [1]; at 1.2 µM -21% | [1]; at 3.7 µM -21% | [1]; at 11.0 µM -24% | [1]; at 33.0 µM -16% | [1]; at 100.0 µM -2% | [2]; at 1.2 µM -21% | [2]; at 3.7 µM -4% | [2]; at 11.0 µM 22% | [2]; at 33.0 µM 59% | [3]; at 1.2 µM -43% | [3]; at 3.7 µM -25% | [3]; at 11.0 µM -4% | [3]; at 33.0 µM -21% | [3]; at 100.0 µM 11% | [4]; at 1.2 µM -26% | [4]; at 3.7 µM -21% | [4]; [16] 56% | [4]; at 11.0 µM 3% | [4]; at 33.0 µM 59% | [4]; at 50.0 µM 57.1% | [5]; at 1.2 µM -29% | [5]; at 3.7 µM -18% | [5]; [16] 27% | [5]; at 11.0 µM -29% | [5]; at 33.0 µM 1% | [5]; [17] 67% | [5]; at 50.0 µM 58.8% | [5]; at 100.0 µM 64% | [6]; at 1.2 µM -21% | [6]; at 3.7 µM -8% | [6]; at 11.0 µM 1% | [6]; at 33.0 µM 35% | [8]; [16] 14% | [8]; [17] 63% | [8]; at 50.0 µM 60.7% | [9]; at 1.2 µM -22% | [9]; at 3.7 µM -26% | [9]; [16] 19% | [9]; at 11.0 µM -24% | [9]; at 33.0 µM -22% | [9]; [17] 29% | [9]; at 50.0 µM -7.95% | [9]; at 100.0 µM 0% | [10]; at 1.2 µM -38% | [10]; at 3.7 µM -33% | [10]; at 11.0 µM -37% | [10]; at 33.0 µM -19% | [10]; at 100.0 µM 0% | [11]; at 1.2 µM -37% | [11]; at 3.7 µM -32% | [11]; at 11.0 µM -33% | [11]; at 33.0 µM -26% | [11]; at 100.0 µM 14% | [12]; at 1.2 µM -2% | [12]; at 3.7 µM 37% | [14]; at 1.2 µM -8% | [14]; at 3.7 µM 33% | [14]; at 11.0 µM 69%
active: [2]; at 100.0 µM 81% | [4]; [17] 91% | [4]; at 100.0 µM 83% | [6]; at 100.0 µM 82% | [7]; [16] 76% | [7]; [17] 93% | [7]; at 50.0 µM 76.8% | [12]; at 11.0 µM 70% | [12]; at 33.0 µM 82% | [12]; at 100.0 µM 84% | [13]; [16] 84% | [13]; [17] 96% | [13]; at 50.0 µM 81.7% | [14]; at 33.0 µM 86% | [14]; at 100.0 µM 92%

O=C(CCC(=O)c1ccc(O)cc1)Oc1ccc(O)cc1
inactive: [1]; at 1.2 µM -2% | [1]; at 3.7 µM 2% | [1]; at 11.0 µM -2% | [1]; at 33.0 µM -2% | [1]; at 100.0 µM 1% | [2]; at 1.2 µM 5% | [2]; at 3.7 µM 9% | [2]; at 11.0 µM 15% | [2]; at 33.0 µM 17% | [2]; at 100.0 µM 24% | [3]; at 1.2 µM 1% | [3]; at 3.7 µM -1% | [3]; at 11.0 µM 2% | [3]; at 33.0 µM 2% | [3]; at 100.0 µM 3% | [4]; at 1.2 µM 2% | [4]; at 3.7 µM 4% | [4]; [16] -13% | [4]; at 11.0 µM 2% | [4]; at 33.0 µM 6% | [4]; [17] 16% | [4]; at 50.0 µM -2.75% | [4]; at 100.0 µM 11% | [5]; at 1.2 µM -1% | [5]; at 3.7 µM 3% | [5]; [16] -2% | [5]; at 11.0 µM 3% | [5]; at 33.0 µM 7% | [5]; [17] -11% | [5]; at 50.0 µM -22.5% | [5]; at 100.0 µM 5% | [6]; at 1.2 µM -1% | [6]; at 3.7 µM -1% | [6]; at 11.0 µM -1% | [6]; at 33.0 µM 1% | [6]; at 100.0 µM 5% | [7]; [16] -8% | [7]; [17] 10% | [7]; at 50.0 µM 2.2% | [15]; at 1.2 µM 3% | [15]; at 3.7 µM -11% | [15]; at 11.0 µM 5% | [15]; at 33.0 µM 3% | [15]; at 100.0 µM 6% | [8]; [16] -9% | [8]; [17] 40% | [8]; at 50.0 µM 8.3% | [9]; at 1.2 µM 12% | [9]; at 3.7 µM 21% | [9]; [16] 18% | [9]; at 11.0 µM 33% | [9]; at 33.0 µM 40% | [9]; [17] 67% | [9]; at 50.0 µM 29.1% | [9]; at 100.0 µM 47% | [10]; at 1.2 µM -1% | [10]; at 3.7 µM -1% | [10]; at 11.0 µM -2% | [10]; at 33.0 µM 1% | [10]; at 100.0 µM -1%
